Screening results (PubChem BioAssay)
A selection: hits, their analogues and other compounds. The true share with any hit is near 2.5%.
Cruzain noTriton: blocks cruzain activity in detergent-free assay. Potency, µM, inactives show max response, negative = inhibition, actives largely listed as inhibitors. purified cruzain, Z-FR-AMC fluorescence, no detergent. 2.3% of 200,000 active;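 also: plate controls were enzyme without inhibitor for no effect and buffer without enzyme for full effect; nearly all actives have a fitted effect of over 40% in size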
Target sequence (P25779 123-467 limits assumed): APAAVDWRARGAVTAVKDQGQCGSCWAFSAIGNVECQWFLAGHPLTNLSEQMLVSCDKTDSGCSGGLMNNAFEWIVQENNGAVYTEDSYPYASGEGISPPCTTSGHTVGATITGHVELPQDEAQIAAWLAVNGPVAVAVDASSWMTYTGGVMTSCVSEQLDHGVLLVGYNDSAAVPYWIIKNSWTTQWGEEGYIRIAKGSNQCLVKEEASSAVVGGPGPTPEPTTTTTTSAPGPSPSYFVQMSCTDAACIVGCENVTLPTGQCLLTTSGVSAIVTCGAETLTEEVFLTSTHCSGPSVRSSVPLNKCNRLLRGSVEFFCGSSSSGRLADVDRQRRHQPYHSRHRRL
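Detergent-free condition (0.00005% Triton X-100) in acetate buffer pH 5.5 with DTT. 1.5 nM enzyme and compound were pre-mixed 15 min, then 2 uM Z-FR-AMC substrate added; reaction progress from fluorescence change between first and third reads (60 s).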
Cruzain inh Det: inhibitors of Trypanosoma cruzi cruzain with detergent; Potency, µM, without a hit: max response, negative = inhibition, hits mostly inhibitors; purified cruzain, Z-FR-AMC fluorescence, 0.01% Triton; AID 1478; 0.43% of 200,000 active;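 also: plate controls were neutral wells for no effect and buffer without enzyme for full effect; nearly all actives have a fitted effect of over 40% in size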
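Purified cruzain (1.5 nM final) was preincubated with compounds for 15 min at room temperature in 100 mM sodium acetate pH 5.5, 5 mM DTT, 0.01% Triton X-100. Reaction started with 2 uM Z-FR-AMC; AMC fluorescence change over 60 s gave activity.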
* marks the source's active call; other numbers are inactive results; ? = inconclusive. Calls follow the shape of the dose curve; as a rule, active = well fitted curve in the direction sought with a large enough effect; inconclusive = small, poorly fitted or top-dose-only effect, or another doubt; inactive = no such curve, though single readings can be large; an effect the other way counts as inactive or inconclusive. Potency is read from the fitted curve at half-maximal effect.

SMILES | Cruzain noTriton | Cruzain inh Det
Cc1nn(-c2nc(-c3ccc(F)cc3)cc(C(F)(F)F)n2)c(C)c1Br | 6% | -19%
COc1cc2c(C(=O)N(C)c3cc(Cl)ccc3OC)cn(CC(C)C)c(=O)c2cc1OC | ? | -3%
N[C@H]1[C@@H](C(=O)O)[C@H]2C=C[C@H]1C2 | 10% | 8%
N#Cc1c(/N=C/c2ccccc2)oc(-c2ccccc2)c1-c1ccccc1 | 32µM* | -8%
O=C(Cc1cc(=O)oc2cc(O)ccc12)NCC1CCC(C(=O)O)CC1 (stereo unspecified) | -87% | 25µM*
Cc1nn(-c2nc3ccccc3s2)c(N)c1Sc1ccc(F)cc1 | 13µM* | 7%
O=c1c(O)c(-c2ccc(O)c(O)c2)oc2ccccc12 | -9% | -9%
COc1cccc(-c2nc(-c3ccc(NC(=O)c4cccnc4)cc3)no2)c1 | 19% | -4%
Cc1ccccc1N1C(=O)CC(Sc2nnc(-c3ccccc3)o2)C1=O (stereo unspecified) | 3% | -3%
Cc1nc(SCC(=O)Nc2ccc(F)cc2)c(C#N)c(C)c1CC(=O)c1ccc(Br)cc1 | ? | -1%
COC(=O)c1c(-c2cccs2)csc1NC(=O)COc1ccc(C(C)C)cc1 | ? | -9%
CCc1ccc(Nc2sc(C(=O)c3ccc(F)cc3)c(N)c2S(=O)(=O)c2ccccc2)cc1 | 7.9µM* | -4%
Cn1nccc1C(=O)OCC(=O)Nc1nc(-c2ccccc2)cs1 | -6% | -8%
Cc1nc(NC(=O)c2ccco2)sc1-c1csc(Nc2ccc(Cl)cc2)n1 | 13µM* | -2%
O=C(N/N=C/c1cn(CCOc2ccccc2)c2ccccc12)c1ccncc1 | ? | -10%
Cc1ccc(NS(=O)(=O)c2cccc(C(=O)N/N=C/c3ccc4c(c3)OCCO4)c2)c(C)c1 | 6.3µM* | -13%
CCN(CC)c1nn2c(=O)c(C(=O)NCc3cccc(OC)c3OC)cnc2s1 | -9% | -11%
Cc1ccn2cc(-c3ccc(S(=O)(=O)N4CCOCC4)cc3)nc2c1 | ? | 28µM*
COc1ccccc1NC(=O)CSC1=Nc2ccccc2C2=NC(CCC(=O)NCc3cccs3)C(=O)N12 (stereo unspecified) | -6% | 3%
COc1cc2oc(=O)cc(-c3cccc(-c4ccc(C(C)=O)cc4)c3)c2c(OC)c1OC | 19% | 2%
O=C(O)[C@H](C1NCCS1)N1C(=O)c2ccccc2C1=O (stereo partly specified) | 8% | 0%
N#Cc1c(NC(=O)CSc2ncn(-c3ccccc3)n2)sc2c1CCCC2 | ? | 2%
CCCCCCOC(=O)C(C#N)c1nc2ccccc2nc1N1CCN(C)CC1 (stereo unspecified) | 4% | -2%
CCc1ccc(NC(=O)CN2C(=O)C(c3ccc(C)cc3)=NC23CCCCC3)cc1 | -3% | -6%
O=C(CSc1nc(=O)[nH]c2c1CCCC2)NCc1ccc(Cl)cc1 | -9% | 2%
SMILES | Cruzain noTriton | Cruzain inh Det
CCOC(=O)c1c(NC(=O)CS(=O)(=O)c2ccc(C)cc2)sc2c1CCCCC2 | 4µM* | -8%
CCc1ccccc1Nc1cc(C(=O)NCCc2ccccc2)c2ccccc2n1 | ? | -11%
C=CCn1c(=O)c2ccccc2n2c(SCC(=O)c3ccccc3)nnc12 | 16µM* | -1%
COC(=O)c1ccc(NC(=O)CCc2c(C)nn(-c3ccc(N4CCCCC4)nn3)c2C)cc1 | 19% | -6%
COc1ccc(C(=O)/C=C/c2cn(CC(O)CN3CCc4ccccc43)c3ccccc23)cc1 (stereo unspecified) | 6.3µM* | -3%
CC(=O)c1cccc(S(=O)(=O)N2CCN(c3nc4cc(C)cc(C)c4cc3C#N)CC2)c1 | 16µM* | -1%
CC(C)Oc1ccc(CNC(=O)CN2C(=O)CCn3nc(-c4cn(C)c5ccccc45)cc32)cc1 | -13% | 1%
CC(C)c1ccc(NC(=O)Cn2nnc(C(=O)NCc3ccc(Cl)cc3)c2N)cc1 | 7.9µM* | 0%
COc1ccc(N2C(=O)CS(=O)(=O)C23C(=O)N(Cc2ccccc2F)c2ccccc23)cc1Cl (stereo unspecified) | 2µM* | -2%
Cc1cc(C)c(C#N)c(OCC(=O)c2ccccc2)n1 | -6% | -6%
CC(CCc1ccccc1)NC(=O)c1ccccc1 (stereo unspecified) | 10% | 1%
CCOc1ccccc1NC(=O)Cn1c(=O)n(Cc2ccco2)c(=O)c2ccc(C(=O)NC3CCCC3)cc21 | 7% | -2%
O=C(COC(=O)c1ccc(-c2ccc([N+](=O)[O-])cc2)o1)NC(=O)NC1CCCCC1 | ? | -13%
CSc1ccc(C(=O)Nc2ccc(-c3nc4ccccc4s3)c(O)c2)cc1 | 2% | 1%
Cc1c(Cl)cccc1N1C(N)=C(C#N)C(c2cc(CN3CCOCC3)cs2)C2=C1CCCC2=O (stereo unspecified) | -11% | -7%
O=C(Nc1cccc(Cl)c1)c1ccc2c(c1)CCN2S(=O)(=O)c1ccccc1 | ? | -1%
Cc1ccc(CNC(=O)c2ccc(Cn3c(SCc4ccc(F)cc4)nc4cccnc43)cc2)o1 | 0% | -9%
Nc1c(C(=O)c2ccc(F)cc2)sc(Nc2ccccc2F)c1S(=O)(=O)c1ccc(Br)cc1 | -27% | -1%
